Screens (PubChem BioAssay)
Hits are enriched below; roughly 2.5% of the tested compounds scored in any of these assays.
MEKK2mut PB1 HTS – signal of MEK5 binding to mutant human MEKK2 PB1 domain; bead flow cytometry, Alexa488-MEK5 binding to MEKK2 mutant; 0.35% of 290,000 active; percent response, % at 10 µM; in the data active = percent response above about 24%, passing the limit was not always enough
Rce1 inh – inhibitors of yeast Ras-converting enzyme; calls only; 0.27% of 290,000 active; Q03530; yeast membranes, quenched prenylated peptide cleavage fluorescence;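 active = fall in fluorescence gain of 50% or more versus controls, with final raw signal at or below 3038400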;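 note: plate controls were neutral control wells for no effect and wells lacking membranes for full effect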
Target sequence (Q03530 whole entry, looked up): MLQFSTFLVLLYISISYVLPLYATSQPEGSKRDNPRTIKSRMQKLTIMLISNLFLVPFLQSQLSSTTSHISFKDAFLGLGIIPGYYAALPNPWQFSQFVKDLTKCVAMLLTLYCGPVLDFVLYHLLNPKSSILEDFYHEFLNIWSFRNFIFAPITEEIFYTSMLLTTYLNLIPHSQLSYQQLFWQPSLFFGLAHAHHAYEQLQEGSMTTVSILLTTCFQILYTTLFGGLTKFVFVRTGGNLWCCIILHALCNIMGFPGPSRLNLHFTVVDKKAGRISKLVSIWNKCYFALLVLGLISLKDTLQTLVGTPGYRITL
UBC13 inh – human UBC13 polyubiquitination inhibition. UBC13 polyubiquitin chain formation, TR-FRET. AID 485273. 0.47% of 330,000 active. P61088. inhibition, % at 20 µM; in the data active = inhibition above about 45%, passing the limit was not always enough
Target sequence (P61088 whole entry, looked up): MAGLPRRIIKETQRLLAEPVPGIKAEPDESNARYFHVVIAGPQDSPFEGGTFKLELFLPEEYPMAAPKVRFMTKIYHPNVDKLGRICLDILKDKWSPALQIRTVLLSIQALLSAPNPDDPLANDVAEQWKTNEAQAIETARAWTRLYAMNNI
MEKK2 WT-MEK5 – raises or lowers MEK5 binding to wildtype human MEKK2 PB1 domain. Q9Y2U5. bead flow cytometry, Alexa488-MEK5 binding to MEKK2 WT; actives lie on both sides. binding response (% of control), % at 10 µM. 1.1% of 290,000 active. AID 1531; in the data active = binding response below about 67% or above about 130%
MEKK3 PB1 HTS – raises or lowers MEK5 binding to the human MEKK3 PB1 domain. Q99759. bead-based flow cytometry, Alexa488-MEK5 binding to MEKK3; actives lie on both sides; 0 = blocked by unlabeled MEK5, 100 = vehicle. binding response (% of control), % at 10 µM. 1.4% of 290,000 active. AID 1529;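 active = binding response more than 3 SD above or below the average of its plate-row segment, actives on both sides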;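 note: Alexa488 bead fluorescence after subtracting the streptavidin-only scavenger bead signal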
MEKK2wt confirm – raises or lowers MEK5 binding to wildtype human MEKK2, retest; shares compounds with MEKK3 PB1 HTS; 2.4% of 5,900 active; AID 1892; binding response (% of control), % at 10 µM; bead flow cytometry, Alexa488-MEK5 binding to MEKK2 WT; actives lie on both sides; in the data active = binding response below about 16% or above about 210%; inactive = in between
MEKK2mut confirm – signal of MEK5 binding to mutant human MEKK2, retest; shares compounds with MEKK3 PB1 HTS; bead flow cytometry, Alexa488-MEK5 binding to MEKK2 mutant; percent response, % at 10 µM; 2% of 5,900 active; in the data active = percent response mostly above about 71%, no sharp cut-off; inactive = mostly below about 38%;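 note: higher means compound restores mutant binding toward wildtype level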
MEKK3 confirm – MEKK3-MEK5 PB1 inhibition, single concentration confirmation; shares compounds with MEKK3 PB1 HTS; binding response (% of control), % at 10 µM; bead flow cytometry, Alexa488-MEK5 binding to MEKK3; stronger effect = lower value; 1.8% of 5,900 active;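 active = binding response below 72% of control, or above a set upper limit, though filed actives all read lower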;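 note: 100% = DMSO only wells and 0% = binding blocked by excess unlabeled MEK5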
* = called active by the depositor; i = inactive; . = not tested or not shown; [ ] = dose if it differs, or a comment.

SMILES | MEKK2mut PB1 HTS | Rce1 inh | UBC13 inh | MEKK2 WT-MEK5 | MEKK3 PB1 HTS | MEKK2wt confirm | MEKK2mut confirm | MEKK3 confirm
Cc1cc(C(=O)NCCCN2CCN(c3cc(Cl)ccc3C)CC2)n(-c2ccccc2)n1 | 21.0 | i | 14.0 | 139.0* | 109.0 | 134.0 | 30.0 | 104.0
CCOC(=O)c1cccc(N/C=C/C(=O)c2ccc(OC)c(OC)c2)c1 | -3.0 | i | 0.1 | 92.0 | 92.0 | . | . | .
COc1ccc(CC(=O)Nc2ccc(C(=O)Nc3ccccc3C(=O)O)cc2)cc1OC | -2.0 | i | -6.1 | 101.0 | 109.0 | . | . | .
COc1cc(OC)cc(-c2nc3ccccc3c(=O)n2OC(=O)c2ccc(C)c(C)c2)c1 | -2.0 | i | -5.4 | 97.0 | 101.0 | . | . | .
Cc1cc(NC(=O)c2cc(C)on2)n(-c2ccccc2)n1 | -4.0 | i | 6.3 | 79.0 | 74.0*[inhibitor] | 98.0 | 3.0 | 97.0
Cc1ccc(OCCCCN2CCc3ccccc3C2)c(C)c1 | 18.0 | i | 6.0 | 139.0* | 116.0 | 104.0 | 0.0 | 99.0
CC(Cc1ccccc1)C(=O)Nc1ccc(Br)cc1 (configuration not stated) | 20.0 | i | 0.5 | 98.0 | 103.0 | . | . | .
CS(=O)(=O)N(CC(=O)NCc1ccc2c(c1)OCO2)C1CCCCC1 | 1.0 | i | 4.4 | 117.0 | 136.0* | 105.0 | 1.0 | 106.0
COc1ccc(CNC(=O)C2CCN(S(=O)(=O)c3ccc4c(c3)CC(C)N4C(C)=O)CC2)cc1 (configuration not stated) | 0.0 | i | 9.3 | 100.0 | 101.0 | . | . | .
Cc1oc2ccc(O)cc2c1C(=O)OC(C)C | 4.0 | i | 24.7 | 107.0 | 80.0*[inhibitor] | 97.0 | -3.0 | 100.0
Cc1ccc(NC(=O)C(OC(=O)c2cc(C)oc2C)c2ccccc2)cc1 (configuration not stated) | -8.0 | i | 5.6 | 102.0 | 100.0 | . | . | .
Nc1c(Cl)ncnc1NCc1ccccc1 | 15.0 | i | -8.4 | 120.0 | 112.0 | . | . | .
COc1ccc(OC)c(NC(=O)CSc2nnnn2-c2ccc3c(c2)OCO3)c1 | 12.0 | i | 1.1 | 116.0 | 128.0* | 98.0 | -2.0 | 96.0
CC1CCC2C(=O)N(c3ccc(NC4CCN(Cc5ccccc5)CC4)c([N+](=O)[O-])c3)C(=O)C2C1 (configuration not stated) | -8.0 | i | -35.0 | 106.0 | 70.0*[inhibitor] | 117.0 | 16.0 | 103.0
O=C(Nc1ccc(SC(F)F)cc1)C12CCC(CC1)C2 | 0.0 | i | -1.3 | 104.0 | 134.0* | 78.0 | -13.0 | 87.0
CN1CCN(C2=Cc3ccccc3Sc3cc(F)c(Cl)cc32)CC1 | 10.0 | i | 26.7 | 134.0* | 99.0 | 163.0 | 30.0 | 103.0
Cc1ccc(S(=O)(=O)NC(=O)N(C)C2CCCCC2)cc1 | 28.0 | i | -4.4 | 130.0 | 130.0* | 84.0 | -4.0 | 100.0
O=C(NCCCO)c1ccc(CSc2nc3ccccc3c(=O)[nH]2)cc1 | 24.0 | i | -11.3 | 113.0 | 128.0* | 109.0 | 9.0 | 102.0
O=C1CN(C(=O)c2ccc3nc(Cc4cccc(Cl)c4)oc3c2)CCN1 | 6.0 | i | 5.9 | 104.0 | 102.0 | . | . | .
O=c1[nH]c2ccc(NC(=S)NCCc3ccccc3)cc2[nH]1 | -13.0 | i | -5.0 | 44.0*[inhibitor] | 41.0*[inhibitor] | 96.0 | 3.0 | 101.0
Cc1cc(S(=O)(=O)Nc2noc3ccccc23)ccc1F | 4.0 | i | -15.2 | 108.0 | 107.0 | . | . | .
CN(C)CCN(C(=O)c1ccc(S(=O)(=O)N2CCCC2)cc1)c1nc2ccc(Br)cc2s1 | 18.0 | i | 11.1 | 138.0* | 107.0 | 177.0 | 50.0 | 109.0
Cc1ccc(S(=O)(=O)Oc2ccccc2/C=N/N=C(N)N)cc1 | 19.0 | i | 8.7 | 149.0* | 115.0 | 118.0 | 14.0 | 102.0
COc1ccccc1N(CC(=O)NCCN1CCOCC1)S(=O)(=O)c1ccccc1 | 2.0 | i | 1.7 | 102.0 | 103.0 | . | . | .
CC1CC(C)(C)CC2(C1)NC(=O)N(CC(=O)Nc1ccc(N3CCCCC3)cc1)C2=O (configuration not stated) | 5.0 | . | 1.6 | 104.0 | 99.0 | . | . | .
SMILES | MEKK2mut PB1 HTS | Rce1 inh | UBC13 inh | MEKK2 WT-MEK5 | MEKK3 PB1 HTS | MEKK2wt confirm | MEKK2mut confirm | MEKK3 confirm
CCOC(CNc1c([N+](=O)[O-])c(=O)n(C)c(=O)n1C)OCC | -1.0 | i | 6.0 | 101.0 | 98.0 | . | . | .
O=C(/C=C/c1ccc(Br)cc1)NC(=O)c1ccccc1O | -2.0 | . | -2.2 | 89.0 | 98.0 | . | . | .
CCSc1ncnc2sc(C)c(C)c12 | 0.0 | i | 6.2 | 88.0 | 53.0*[inhibitor] | 102.0 | 2.0 | 102.0
CCN1CCN(c2ccc(NC(=O)CCc3c(C)nc4c(-c5ccccc5)c(C)nn4c3C)cc2)CC1 | 23.0 | i | 32.5 | 138.0* | 107.0 | 113.0 | 13.0 | 94.0
COCCC(=O)N1CCC(Oc2ccc(C(=O)N3CCCCC3COC)cc2)CC1 (configuration not stated) | 0.0 | i | -3.3 | 103.0 | 101.0 | . | . | .
COc1ccc(CCN2CC(C(=O)Nc3ccc(S(C)(=O)=O)cc3)CC2=O)cc1OC (configuration not stated) | . | i | 1.0 | . | . | . | . | .
COc1ccc(S(=O)(=O)N2CCN(Cc3cccc(F)c3)CC2)cc1 | . | i | 0.5 | . | . | . | . | .
CCN1c2ccccc2NC2C1C(C(C)=O)C(=O)N2c1ccc(Cl)cc1 (configuration not stated) | 73.0* | i | -28.3 | 59.0* | 93.0 | 101.0 | -2.0 | 102.0
CC(C)(C)OC(=O)C[C@@H]1C/C=C\C[C@@H](CC(=O)NCCO)C(=O)N2CCC[C@H]2COC1=O | . | . | 11.1 | . | . | . | . | .
Cc1ccccc1C(=O)NC(=S)Nc1ccc2[nH]c(=O)[nH]c2c1 | 3.0 | i | -1.5 | 117.0 | 135.0* | 96.0 | -1.0 | 99.0
CCN(CCn1cccn1)Cc1ccccc1OCC(O)CN1CCc2ccccc2C1 (configuration not stated) | 13.0 | i | 0.8 | 119.0 | 101.0 | . | . | .
O=c1cc(CSc2nnc(COc3ccccc3)o2)c2ccccc2[nH]1 | 7.0 | . | -22.0 | 121.0 | 125.0* | 100.0 | -1.0 | 101.0
C#CCOCCOCCOCCNc1nc(N2CCN(C(=O)[C@H](C)n3cc(CCCN=C(N)N)nn3)CC2)nc(N2CCN(C(=O)[C@H](CCCCN)n3cc(CCCC)nn3)CC2)n1 | -1.0 | . | . | 110.0 | 110.0 | . | . | .
Cc1ccc(C(=O)Nc2cccc3cccnc23)cc1C | 4.0 | i | 4.9 | 108.0 | 111.0 | . | . | .
COc1ccccc1C1CC(c2ccccc2)Nc2ncnn21 (configuration not stated) | -6.0 | i | 12.2 | 91.0 | 80.0*[inhibitor] | 105.0 | 5.0 | 103.0
O=C(NCCCN1CCOCC1)c1cc(Cl)ccc1Cl | 2.0 | i | 2.5 | 105.0 | 104.0 | . | . | .
